Test results published in PubChem BioAssay AID1159580 (chemical genetic matrix, 2015).
The campaign covered roughly 5,500 compounds. About 2,000 (36%) were called active. About 18% were inconclusive and are not listed. No stated cut-off is given here; in the data, active means normalized growth mostly below about 0.91 (no sharp cut-off); inconclusive means no clear call, values can overlap the other calls; inactive means mostly above about 0.92. The list shows a part of the results.

Test: chemical genetic growth profiling, strain panel (AID 1159580);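 further: tested at 20 µM; growth read once vehicle control cultures reached saturation at 30 °C; 1 = growth at the plate median or of vehicle wells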
Details: S. cerevisiae deletion strains, growth OD
[1] = locus YAL040C, strain CLN3, stronger effect = lower value
[2] = locus YCL061C, strain MRC1 (second series), stronger effect = lower value
[3] = locus YDR363W, strain ESC2, stronger effect = lower value
[4] = locus YER002W, strain NOP16, stronger effect = lower value
[5] = locus YMR263W, strain SAP30, stronger effect = lower value
[6] = locus YNL175C, strain NOP13, stronger effect = lower value
[7] = locus YNL197C, strain WHI3, stronger effect = lower value
[8] = locus YNL224C, strain SQS1, stronger effect = lower value
[9] = locus YOR083W, strain WHI5 (second series), stronger effect = lower value
[10] = locus YPL055C, strain LGE1, stronger effect = lower value
[11] = locus YPL241C, strain CIN2, stronger effect = lower value

Measured: normalized growth

S=C=Nc1cccc(C2(N3CCCCC3)CCCCC2)c1
inactive: locus YAL013W, strain DEP1, stronger effect = lower value 0.993 | [1] 0.998 | [2] 0.998 | [3] 0.993 | [4] 1.01 | locus YJR075W, strain HOC1, stronger effect = lower value 0.984 | [5] 1 | locus YMR307W, strain GAS1, stronger effect = lower value 1 | locus YNL153C, strain GIM3, stronger effect = lower value 0.968 | [6] 0.994 | [7] 1.08 | [8] 1.04 | [9] 1 | [10] 0.939 | [11] 1

CC1(C)CCC(NC(=O)[C@@H](N)CCC(=O)O)CC1
inactive: [1] 1.02 | [2] 0.999 | [3] 1.02 | [4] 0.995 | locus YGR078C, strain PAC10, stronger effect = lower value 1.02 | [5] 0.999 | [6] 1.01 | [7] 0.998 | [8] 0.999 | locus YNL322C, strain KRE1, stronger effect = lower value 1.01 | [9] 1 | [10] 1.02 | [11] 0.996
